Assay outcomes from PubChem.
CRE Fsk mod = modulators of forskolin-stimulated CRE signaling in CHO cells. hit rate 2.5% among 71,000. Potency, µM (titrated, usually from 38.2 µM), usual class: activators. CHO CRE-bla reporter (cAMP response element driving beta-lactamase), forskolin EC10, beta-lactamase ratio; active = well fitted activation curve with a large enough effect in the signal ratio, with a control signal flat, not every such curve was filed as active; inconclusive = small, poorly fitted or top-dose-only effect, or effect the other way, or a change in a side signal; the % refers to the signal ratio
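qHTS titration format; CRE-bla CHO reporter; stimulus EC10 NKH 477, a water-soluble forskolin. Read: CCF4 460/530 nm ratio. Potency expressed as AC50 for activators or inhibitors.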
IkB sig inh = IkB pathway inhibition in ABC-DLBCL cells; Potency, µM (doses to about 57.1 µM); hit rate 0.04% among 110,000; ABC-DLBCL IkBa-CBG/CBR dual luciferase ratio, 4 h; response scale: scaled: untreated 0%, proteasome inhibitor 100%; active = well fitted curve in the direction sought with a large enough effect in the signal ratio, not every such curve was filed as active; inconclusive = small, poorly fitted or top-dose-only effect, or a change in a side signal; the % refers to the signal ratio;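 note: the direction sought is a rising ratio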
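Luminescence ratio of IκBα-fused green versus native red beetle luciferase in OCI-Ly3 cells, 4 h post-doxycycline with compound; red signal alone, scaled from basal (0%) to zero light (-100%), flagged nonspecific or cytotoxic effects.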
Hsp90 Hop PPI = changes Hsp90-Hop TPR2A binding signal, up or down. AlphaScreen TPR2A-His6 binding biotin-Hsp90 C-terminal peptide. Potency, µM (doses to about 57 µM). hit rate 0.44% among 71,000. AID 595; active = well fitted curve in either direction with a large enough effect; inconclusive = small, poorly fitted or top-dose-only effect, or another doubt
ALOX15 inhib = inhibitors of human 15-lipoxygenase (ALOX15). P16050. purified 15hLO-1, xylenol orange hydroperoxide absorbance. Potency, µM (titrated, usually from 57.1 µM), hits mostly inhibitors. hit rate 1.4% among 74,000; note: nearly all actives have a fitted effect of over 55% in size
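Quantitative HTS in 25 mM Hepes pH 7.5 containing 0.01% Triton X-100: human 15hLO-1 at 40 nM, arachidonic acid at 50 uM, 6 min turnover. Product quantified via ferrous oxidation/xylenol orange, 573:405 nm absorbance ratio.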
Tau fil binding = binds recombinant human tau filaments. hit rate 2% among 71,000. Potency, µM (titrated, usually from 57.1 µM). P10636. recombinant tau filaments, thioflavin S fluorescence, 15 h; filaments grown with octadecylsulfate alongside compound;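 note: actives lower thioflavin S fluorescence by blocking filaments or displacing dye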
Target sequence (P10636 whole entry, looked up): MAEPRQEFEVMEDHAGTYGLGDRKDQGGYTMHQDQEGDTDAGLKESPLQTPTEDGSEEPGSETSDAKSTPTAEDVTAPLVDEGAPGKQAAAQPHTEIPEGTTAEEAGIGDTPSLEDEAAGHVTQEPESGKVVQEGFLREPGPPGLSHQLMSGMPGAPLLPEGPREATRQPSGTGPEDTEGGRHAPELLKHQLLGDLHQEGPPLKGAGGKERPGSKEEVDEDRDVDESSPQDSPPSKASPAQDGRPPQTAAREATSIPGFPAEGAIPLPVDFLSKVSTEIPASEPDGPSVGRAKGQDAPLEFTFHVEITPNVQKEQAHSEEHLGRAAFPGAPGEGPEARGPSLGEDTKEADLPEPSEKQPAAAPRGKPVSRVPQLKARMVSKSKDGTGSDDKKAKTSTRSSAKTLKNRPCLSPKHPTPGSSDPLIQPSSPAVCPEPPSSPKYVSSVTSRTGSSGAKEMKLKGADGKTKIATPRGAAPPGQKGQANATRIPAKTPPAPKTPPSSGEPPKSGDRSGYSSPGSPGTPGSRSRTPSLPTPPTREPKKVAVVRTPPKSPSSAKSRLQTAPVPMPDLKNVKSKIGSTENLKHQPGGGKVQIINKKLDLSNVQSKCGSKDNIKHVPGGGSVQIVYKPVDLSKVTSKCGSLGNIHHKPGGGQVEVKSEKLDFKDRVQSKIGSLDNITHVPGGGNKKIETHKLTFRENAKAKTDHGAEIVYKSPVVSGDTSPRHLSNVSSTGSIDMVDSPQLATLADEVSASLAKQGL
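Read-out: ThS fluorescence, 450 nm excitation/510 nm emission; lower signal marks blocked filament formation or displaced dye. Tau at 1 uM with 30 uM ODS, 10 uM ThS, 5 mM DTT, 100 mM NaCl, 10 mM HEPES pH 7.4; 15 h, 37 C.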
Numbers stand for hits; ! = a repeat was not active; [ ] = dose if it differs, or a comment. This is a sample that favours compounds with a hit; in the whole collection about 3.6% have one here. Unless noted, calls come from the whole dose curve; as a rule, active = well fitted curve in the direction sought with a large enough effect; inconclusive = small, poorly fitted or top-dose-only effect, or another doubt; inactive = no such curve, though single readings can be large; an effect the other way counts as inactive or inconclusive.

Cc1ccc2[nH]c3c(=O)n(CCCN4CCOCC4)cnc3c2c1 was read as CRE Fsk mod inactive, IkB sig inh inactive, Hsp90 Hop PPI inactive, ALOX15 inhib inactive and Tau fil binding inactive.
CCCN1Cc2cccc(C(=O)Nc3ccc4c(c3)OCCO4)c2C1=O was read as CRE Fsk mod 13µM, IkB sig inh inactive, Hsp90 Hop PPI inactive, ALOX15 inhib inactive and Tau fil binding inactive.
`Cc1nnc(N2CCN(Cc3ccccc3)CC2)[nH]c1=O` gave CRE Fsk mod inactive, IkB sig inh inactive, Hsp90 Hop PPI inactive, ALOX15 inhib inactive and Tau fil binding inactive.
For O=C(NCc1cccc(Cl)c1)c1oc(=O)c2ccccc2c1-c1ccccc1 the results were IkB sig inh inactive.
Screening O=C1SC(c2ccccc2)=N/C1=C/c1ccco1 returned CRE Fsk mod inactive, IkB sig inh inactive, Hsp90 Hop PPI inactive, ALOX15 inhib inactive and Tau fil binding 25µM.
O=c1c(O)c(-c2ccc(O)cc2)oc2cc(O)cc(O)c12 was read as CRE Fsk mod inconclusive, IkB sig inh inconclusive, Hsp90 Hop PPI inactive, ALOX15 inhib inconclusive and Tau fil binding 32µM!.
`COc1cc2c(cc1OC)-c1cc(=Nc3c(C)cc(C)cc3C)n(C)c(=O)n1CC2` gave CRE Fsk mod 2.5µM, IkB sig inh inactive, Hsp90 Hop PPI inactive, ALOX15 inhib inconclusive and Tau fil binding inactive.
Screening O=C(O)c1c(Sc2ccccc2)c2cc(Cl)ccc2n1Cc1ccc(Cl)cc1 returned ALOX15 inhib 25.1µM.
Screening O=c1c(-c2ccc(F)cc2)nc2cnc(Oc3ccccc3)nc2n1C[C@H]1CCCO1 returned CRE Fsk mod inconclusive, IkB sig inh inactive[11.4 µM], Hsp90 Hop PPI inactive, ALOX15 inhib inactive and Tau fil binding 20µM.
`CN1CCN(c2ccc(Cl)cc2NC(=O)c2cccc(S(=O)(=O)N(C)C)c2)CC1` gave CRE Fsk mod 5.01µM, IkB sig inh inactive, Hsp90 Hop PPI inactive, ALOX15 inhib inactive and Tau fil binding inactive.
For CC1=C(C(=O)OCC2CCCO2)C(c2ccccc2OC(C)C)C2=C(CC(c3ccco3)CC2=O)N1 (stereo unspecified) the results were CRE Fsk mod inconclusive, IkB sig inh inconclusive, Hsp90 Hop PPI inactive, ALOX15 inhib 31.6µM and Tau fil binding inactive.
Screening COc1ncc2nc(-c3cc(F)cc(F)c3)c(=O)n(Cc3cccs3)c2n1 returned CRE Fsk mod 5µM, IkB sig inh inactive[11.4 µM], Hsp90 Hop PPI inactive, ALOX15 inhib inconclusive and Tau fil binding inactive.
Cc1ccc2[nH]c3nc(SCCN4CCOCC4)nnc3c2c1 was read as CRE Fsk mod inactive, IkB sig inh inactive, Hsp90 Hop PPI inactive, ALOX15 inhib 2.51µM and Tau fil binding inactive.
Nc1cc2c(nc3c4ccccc4c(N)cc3[n+]2-c2cccc3ccccc23)c2ccccc12 (tested in a mixture with another compound) was read as CRE Fsk mod inconclusive, IkB sig inh inactive[11.4 µM], Hsp90 Hop PPI 2.5µM, ALOX15 inhib inactive[11.4 µM] and Tau fil binding 0.63µM.
`CCn1nc(C(=O)OCc2c(C)noc2C)c2ccccc2c1=O` gave CRE Fsk mod 10µM, IkB sig inh inactive, Hsp90 Hop PPI inactive, ALOX15 inhib inactive and Tau fil binding inactive.
Screening CCOC(=O)c1cc(C#N)c(N)nc1C returned CRE Fsk mod 10µM, IkB sig inh inactive, Hsp90 Hop PPI inactive, ALOX15 inhib inactive and Tau fil binding inactive.
NCCCCNCCCN was read as CRE Fsk mod inconclusive, IkB sig inh inconclusive, Hsp90 Hop PPI inactive, ALOX15 inhib inactive and Tau fil binding inactive.
Screening COc1ccc(C2=NOC(C(=O)Nc3cc(C)nn3-c3ccccc3)C2)cc1OC (stereo unspecified) returned CRE Fsk mod 2.5µM, IkB sig inh inactive, Hsp90 Hop PPI inactive[2.3 µM], ALOX15 inhib inactive and Tau fil binding inactive.
CCNc1ncc2nc(-c3cn(C)c4ccccc34)c(=O)n(C[C@H]3CCCO3)c2n1 was read as CRE Fsk mod 0.79µM, IkB sig inh inactive[11.4 µM], Hsp90 Hop PPI inactive, ALOX15 inhib inactive and Tau fil binding inactive.
Screening CCOc1ccc(NC(=O)CCS(=O)(=O)c2ccc3c(c2)n(C)c(=O)c(=O)n3C)cc1 returned IkB sig inh inactive.
`COc1cc(-c2noc(-c3ccco3)n2)cc(OC)c1OC` gave CRE Fsk mod 16µM, IkB sig inh inactive, Hsp90 Hop PPI inactive, ALOX15 inhib inactive and Tau fil binding inactive.
CCNc1ncc2nc(C)c(=O)n(Cc3ccc(F)cc3)c2n1 was read as CRE Fsk mod inconclusive, IkB sig inh inactive[11.4 µM], Hsp90 Hop PPI inactive, ALOX15 inhib inactive and Tau fil binding inactive.
Screening CC1=C(c2ccc(C)cc2)S(=O)(=O)NC1=NCCCN1CCN(c2ccccc2F)CC1 returned IkB sig inh inactive.
Cc1nc(C)c(C(=O)Nc2nc3c(C)cccc3s2)o1 was read as CRE Fsk mod inconclusive, IkB sig inh inconclusive, Hsp90 Hop PPI inactive, ALOX15 inhib inconclusive and Tau fil binding 32µM.
Cc1c(C(=O)OCc2ccccc2)[nH]c2c1C(=O)CC(c1ccco1)C2 (stereo unspecified) was read as CRE Fsk mod 0.794µM, IkB sig inh inconclusive, Hsp90 Hop PPI inactive, ALOX15 inhib inactive and Tau fil binding inactive.
Screening CCc1ccc(C(=O)NCC2COc3ccccc3O2)o1 (stereo unspecified) returned CRE Fsk mod inconclusive, IkB sig inh inactive, Hsp90 Hop PPI inactive[11 µM], ALOX15 inhib inactive[11.4 µM] and Tau fil binding inactive[11.4 µM].
`Cc1ccc(-c2noc(CN(C(=O)CCCN3C(=O)c4ccccc4C3=O)C(C)C)n2)cc1` gave CRE Fsk mod inactive, IkB sig inh inconclusive, Hsp90 Hop PPI inactive, ALOX15 inhib inactive and Tau fil binding 16µM.
Screening COc1ccccc1CNc1ncnc2c1cnn2-c1ccc(C)cc1 returned IkB sig inh inactive.
CCCc1cc(=O)oc2cc(C)c3c(C(C)(C)C)coc3c12 was read as IkB sig inh inactive.
`CCOC(=O)c1[nH]c(=O)c2ccccc2c1O` gave CRE Fsk mod inactive, IkB sig inh inactive, Hsp90 Hop PPI inactive, ALOX15 inhib inactive and Tau fil binding inactive.
`COC(=O)[C@@]1(C)C[C@@H]1[C@@H](NC(=O)[C@@]1(C)C[C@@H]1[C@@H](NC(=O)[C@@]1(C)C[C@@H]1[C@@H](NC(=O)[C@@]1(C)C[C@@H]1[C@@H](NC(=O)OCc1ccccc1)c1ccccc1)c1ccccc1)c1ccccc1)c1ccccc1` gave CRE Fsk mod inactive, Hsp90 Hop PPI inactive, ALOX15 inhib inactive and Tau fil binding inactive.
For COC(=O)c1cc2oc3ccccc3c2n1Cc1ccc(Cl)cc1 the results were IkB sig inh inactive.
`Cc1ccccc1OCC(=O)OCc1cc(=O)n2nc(C3CCCCC3)sc2n1` gave IkB sig inh inactive.
For Cc1oc(/N=C/c2ccccc2O)c(C#N)c1C the results were CRE Fsk mod inactive, IkB sig inh inactive, Hsp90 Hop PPI inactive, ALOX15 inhib inactive and Tau fil binding inactive.
Screening CC1(C)Cc2c(c(N3CCOCC3)nc3sc(-c4ccc(C(=O)O)o4)c(N)c23)CO1 returned CRE Fsk mod inconclusive, IkB sig inh inactive, Hsp90 Hop PPI inconclusive, ALOX15 inhib 20µM and Tau fil binding inactive.
